{"source": "PubChem BioAssay AID588851", "about": "(Broad Institute, 2011)", "target": "CAAX prenyl protease 2 (Saccharomyces cerevisiae (strain ATCC 204508 / S288c)) (UniProt Q03530)", "sequence (Q03530 whole entry, looked up)": "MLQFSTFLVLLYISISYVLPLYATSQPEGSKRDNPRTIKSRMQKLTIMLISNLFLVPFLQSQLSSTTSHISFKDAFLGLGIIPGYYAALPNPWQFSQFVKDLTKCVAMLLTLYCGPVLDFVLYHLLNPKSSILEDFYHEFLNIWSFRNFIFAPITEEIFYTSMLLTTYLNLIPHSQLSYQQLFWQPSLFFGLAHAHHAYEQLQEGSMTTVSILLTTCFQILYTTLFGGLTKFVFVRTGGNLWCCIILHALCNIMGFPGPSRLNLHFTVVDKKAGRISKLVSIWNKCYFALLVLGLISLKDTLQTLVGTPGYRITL", "test": "yeast Rce1 CaaX protease inhibitors, dose response, biochemical, plate reader, dry powder retest (AID 588851)", "conditions": "yeast membrane Rce1 fluorogenic peptide cleavage, 60 min; series mostly up to 30 µM", "note": "Measured potencies and affinities stand elsewhere. Records with an inconclusive call do not appear. Active and inactive are the calls of the source.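 The calls were made as follows: active = compounds that lower the signal with a fitted half-maximal concentration at most ten times the top valid dose; inconclusive = flat curve with moderate inhibition, or an unreliable fit; inactive = the rest.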", "data": [{"smiles": "O=C(CCNC(=O)N1CC(=O)Nc2ccccc21)NCCc1cccc(F)c1", "values": [{"measurement": "outcome", "result": "inactive"}]}]}
